A number with no mark means an inactive call. Activity calls are given as the source filed them. Calls come from the whole dose curve; as a rule, active = well fitted inhibition curve with a large enough effect; inactive = flat fitted curve, though single readings scatter.

For this assay, the target named is Dual specificity tyrosine-phosphorylation-regulated kinase 1A (Homo sapiens) (UniProt Q13627). The assay is described as follows: Reaction Biology data for inhibitors of DYRK1A: Probe SAR. Conditions: Reaction Biology DYRK1A kinase assay, 10 uM ATP; series mostly up to 10 µM; activity change, negative = inhibition: at the top concentration. The source says: Alternative splicing of pre-mRNAs plays a major role in the regulation of eukaryotic gene expression. Alternative splicing is now thought to be one of the primary reasons for the complexity of higher organisms leading to an average of three protein isoforms per gene. Aberrant splicing can lead to a number of diseases and is known to play a role in rare genetic diseases such as progeria syndrome. Hutchinson-Gilford Progeria Syndrome (HGPS) is a pediatric premature aging disease caused by a spontaneous mutation in the lamin A/C (LMNA) gene due to a single point mutation in the lamin A gene effecting 1 in 4 million people. To identify both specific splicing modulators of the lamin A gene as well as general splicing modulators, a cell-based HTS assay was developed using a minigene reporter system (AIDs, 1459 & 1487). […] This AID summarizes the characterization of lead compounds in Dyrk1a. NIH Molecular Libraries Probe Production Centers Network [MLPCN] NIH Chemical Genomics Center [NCGC] MLPCN Grant: MH084827 Assay Submitter (PI): Tom Misteli
Compound IC50s were determined at Reaction Biology (http://www.reactionbiology.com) with ten concentration points starting at 10 uM in the assay using a 3-fold dilution series. The control compound staurosporine was also tested in the 10-dose IC50 mode with the same 3-fold serial dilution, again starting at 10 uM. All kinase reactions were performed using 10 uM ATP in the assay. 100% activity was taken from kinase reactions with DMSO alone (the vehicle used for compound stock solutions).
For the compound `c1cncc(CNc2ncncc2-c2ccc3c(c2)OCO3)c1`, the “activity change, negative = inhibition” value was -50%.

With `Clc1ccc(CNc2nccc(-c3ccc4c(c3)OCO4)n2)cc1Cl`, the Potency was 26.3 nM (active). Consider `COc1ccc(-c2ccnc(NCc3ccc(Cl)c(Cl)c3)n2)cc1OC`, for which the “activity change, negative = inhibition” value is -30.6%. With `O=[N+]([O-])c1cc(Nc2nccc(-c3ccc4c(c3)OCO4)n2)cc(C(F)(F)F)c1`, the Potency was 24.1 nM (active). Turning to `Cc1nc(CNc2ncnc3ccc(-c4ccc5c(c4)OCO5)cc23)cs1`, the Potency was 33.3 nM (active).

Turning to `Cc1c(-c2ccnc(NCc3cccnc3)n2)sc(=O)n1C`, the Potency was 29.3 nM (active). On to `Clc1ccc(CNc2ccnc(-c3ccc4c(c3)OCO4)n2)cc1Cl`, for which the “activity change, negative = inhibition” value is -22.4%. Regarding `c1cc(-c2ccc3c(c2)OCO3)nc(Nc2ccc3c(c2)OCO3)n1`, the Potency is 24.9 nM (active). As to `COc1ccc(-c2ccnc(NCc3ccc(Cl)cc3)n2)cc1`, the Potency is 558 nM (active). In the case of `Cc1nc(CN(C)c2ncnc3ccc(-c4ccc5[nH]ncc5c4)cc23)cs1`, the Potency is 64.1 nM (active).

For `COc1ccc(-c2ccnc(NCc3ccc(Cl)c(Cl)c3)n2)cc1`, the Potency is 203 nM (active). Take `Cc1c(-c2ccnc(NCc3ccc(Cl)cc3)n2)sc(=O)n1C`: the Potency was 62.9 nM (active). `Brc1cc(Br)cc(CNc2nccc(-c3ccc4c(c3)OCO4)n2)c1`: the Potency was 10.7 nM (active). Still for that read-out and setting: the figure for `COc1cccc(-c2ccnc(NCc3ccc(Cl)cc3)n2)c1` is 6360 nM (active); for `Clc1ccc(CNc2nccc(-c3ccc4c(c3)OCCO4)n2)cc1Cl` it is 18.2 nM (active). The same measure, in the same setting: for `c1cncc(CNc2ccnc(-c3ccc4[nH]ncc4c3)n2)c1` the value was 349 nM (active). The same measure, in the same setting: for `c1cncc(CNc2nccc(-c3ccc4[nH]ncc4c3)n2)c1` the value was 60.8 nM (active); for `FC(F)(F)c1cc(Br)cc(Nc2nccc(-c3ccc4c(c3)OCO4)n2)c1`, 107 nM (active); for `Cc1nc(CN(C)c2ncnc3ccc(-c4ccc5c(c4)OCO5)cc23)cs1`, 5.2 nM (active). In the case of `c1cncc(CNc2ccnc(-c3ccc4cn[nH]c4c3)n2)c1`, the Potency is 1430 nM (active).

On to `Clc1ccc(CNc2nccc(-c3ccc4[nH]ncc4c3)n2)cc1Cl`, for which the Potency was 128 nM (active). `Clc1ccc(CNc2nccc(-c3ccc4cn[nH]c4c3)n2)cc1Cl`: the Potency is 169 nM (active). The same measure, in the same setting: for `FC(F)(F)c1cccc(Nc2nccc(-c3ccc4c(c3)OCO4)n2)c1` the value was 10.4 nM (active). Same read-out and setting: for `Clc1ccc(CNc2ccnc(-c3ccc4[nH]ncc4c3)n2)cc1Cl` the value was 2350 nM (active). On the same count and under the same terms, the figure for `c1nc(NCC2CCCO2)c2cc(-c3ccc4c(c3)OCO4)ccc2n1` (configuration not stated) is 24.3 nM (active); for `Clc1ccc(CNc2ncncc2-c2ccc3c(c2)OCO3)cc1Cl` it is 3450 nM (active); for `Clc1ccc(CNc2ncncc2-c2ccc3c(c2)OCO3)cc1` it is 4580 nM (active). On to `Clc1ccc(Nc2nccc(-c3ccc4c(c3)OCO4)n2)cc1`, for which the Potency is 273 nM (active). The same measure, in the same setting: the figure for `Clc1cc(Cl)cc(CNc2ncncc2-c2ccc3c(c2)OCO3)c1` is 282 nM (active). Same read-out and setting: the figure for `c1cncc(CNc2nccc(-c3ccc4c(c3)OCO4)n2)c1` is 7.1 nM (active); for `COc1cccc(-c2ccnc(NCc3ccc(Cl)c(Cl)c3)n2)c1` it is 4650 nM (active). Take `Brc1ccc(CNc2nccc(-c3ccc4c(c3)OCO4)n2)cc1Br`: the Potency is 79.3 nM (active).

Values taken from PubChem BioAssay AID624045 (National Center for Advancing Translational Sciences (NCATS), 2012).
